The record followed here is PubChem BioAssay AID1865 (National Center for Advancing Translational Sciences (NCATS), 2009).

Where “and” joins values, the source holds several entries; their conditions need not be identical. Identical values can stand only once. Hit rate of the full screen: of about 280,000 compounds, about 540 (0.19%) were called active. Not shown: some 2% with an inconclusive outcome. The sample holds actives, similar compounds and a random draw of the others, so the mix is not that of the screen. The call rests on the fitted dose curve; in most records, active means well fitted activation curve with a large enough effect; inconclusive means small, poorly fitted or top-dose-only effect; inactive means flat fitted curve, though single readings scatter. Where a structure was tested more than once in an assay, its records may differ in their call.
Potency means the concentration at half of the fitted maximal effect.

The assay is described as follows: Quantitative High-Throughput Screen for Regulators of Epigenetic Control. Further: nearly all actives have a fitted effect of over 60% in size. On GFP activation: % of control where 0% means no effect. The settings on record: murine LDR cells, GFP reporter derepression, 30 h; series mostly up to 53.9 µM; GFP activation: at the top concentration. The source says: NIH Molecular Libraries Screening Centers Network [MLPCN] NIH Chemical Genomics Center [NCGC] MLSCN Grant: 1 X01 MH079860-01 Assay Provider: Elisabeth D. Martinez, University of Texas SW Medical Center NCGC Assay Overview: The Locus Derepression (LDR) assay detects the derepression or induction of a GFP reporter that is stably integrated in a genomic region of murine cells that is presumably silenced. Transcription of the GFP reporter is controlled by a CMV promoter, which normally is constitutively active. However, this cell line, termed LDR, was selected for lack of constitutive production of GFP. GFP production can be induced by incubating the cells with histone deacetylase or DNA methyltransferase inhibitors (Martinez et al., 2006). Compounds that derepress or induce this reporter locus are identified by enumerating GFP positive cells using a laser-scanning microplate cytometer (Auld et al., 2006). This assay was screened against the MLSMR earlier (AID 597; (Johnson et al., 2008) and has been rescreened here against the expanded collection.
NCGC Assay Protocol Summary: Three hundred LDR cells in 5 uL per well were dispensed into black, clear-bottom 1536-well plates. Twenty-three nL compound was transferred to the assay plate and cells were incubated 30 hours at 37 C. Medium was removed, cells were washed two times with PBS, and GFP-positive cells were enumerated as fluorescent objects between the sizes of 20 to 120 um width and depth using an Acumen Explorer. References Auld, DS, Johnson, RL, Zhang, YQ, Veith, H, Jadhav, A, Yasgar, A, Simeonov, A, Zheng, W, Martinez, ED, Westwick, JK, Austin, CP, Inglese, J (2006). Fluorescent protein-based cellular assays analyzed by laser-scanning microplate cytometry in 1536-well plate format. Methods Enzymol 414: 566-89. Johnson, RL, Huang, W, Jadhav, A, Austin, CP, Inglese, J, Martinez, ED (2008). A quantitative high-throughput screen identifies potential epigenetic modulators of gene expression. Anal Biochem 375: 237-48. Martinez, ED, Dull, AB, Beutler, JA, Hager, GL (2006). High-content fluorescence-based screening for epigenetic modulators. Methods Enzymol 414: 21-36.
Consider `N#CC(C#N)=Cc1cc(O)c(O)c([N+](=O)[O-])c1`, for which the Potency result was “inactive and 17.8 µM (active)”.
As to `C[C@@]12CC[C@H]3[C@@H](CC[C@]4(O)C[C@H](O)CC[C@@]34C=O)[C@]1(O)CC[C@@H]2C1=CC(=O)OC1`, the “GFP activation” value is 4.11% [at 16.9 µM] (inactive).
Consider `CCOc1ccc(CNC(=O)c2cccc(Nc3nc4ccccc4n4nnnc34)c2)cc1OC`, for which the Potency was 20 µM (active).
On to `COc1cc(Cn2c(N)c(C(=O)NCc3ccco3)c3nc4ccccc4nc32)cc(OC)c1OC`, for which the “GFP activation” value is 1.22% (inactive).
On the same count and under the same terms, in the case of `CCCCCCCCc1[se]c2ccccc2c1Br` it was 5.52% (inactive).
Take `COc1ccccc1-c1[se]c2ccccc2c1I`: the “GFP activation” value is 0.901% (inactive).
On the same count and under the same terms, with `CC(C)(O)c1[se]c2ccccc2c1I` the figure was 3.15% (inactive).
Turning to `CN[C@@H]1C[C@H]2O[C@@](C)([C@@H]1OC)n1c3ccccc3c3c4c(c5c6ccccc6n2c5c31)C(=O)NC4`, the Potency result is “inactive”.
On the same count and under the same terms, with `CC(C)(Cc1c[nH]c2ccc(Cl)cc12)NCCOc1ccccc1OCC1CC1` the entry was “inactive”; with `CC1=CC(=Cc2sc3ccccc3[n+]2C)C=C(C)O1`, 11.2 µM (active).
As to `C[C@]12CC[C@H](O)C[C@@H]1CC[C@H]1[C@H]2CC[C@]2(C)C(=O)CC[C@@H]12`, the Potency result was “inactive”.
For `CCCn1c(C(=O)c2ccccc2OC)nc2ccccc21`, the “GFP activation” value was -2.57% (inactive).
For the compound `CC(=O)c1c(O)c(C)c(O)c(Cc2c(O)c3c(c(C(=O)/C=C\c4ccccc4)c2O)OC(C)(C)C=C3)c1O`, the “GFP activation” value is -2.7% (inactive).
Same read-out and setting: with `NC[C@H](O)c1ccc(O)cc1` the figure was 1.37% [at 16.9 µM] (inactive).
As to `Fc1ccc(C(OCCN2CCN(C/C=C\c3ccccc3)CC2)c2ccc(F)cc2)cc1`, the “GFP activation” value is 3.24% (inactive).
